The values below come from PubChem BioAssay AID504715 (Sanford-Burnham Center for Chemical Genomics, 2011).

A word on the inhibition: it is the relative decrease from the control value, in per cent.

The other results are listed elsewhere or left out. Values without a mark were called inactive.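 The calls were made as follows: active = compounds giving 40% or more inhibition at 20 µM in any one of the three replicates; inactive = the rest.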

Chain of Uracil-DNA glycosylase (Escherichia coli (strain K12)) (P12295 whole entry, looked up): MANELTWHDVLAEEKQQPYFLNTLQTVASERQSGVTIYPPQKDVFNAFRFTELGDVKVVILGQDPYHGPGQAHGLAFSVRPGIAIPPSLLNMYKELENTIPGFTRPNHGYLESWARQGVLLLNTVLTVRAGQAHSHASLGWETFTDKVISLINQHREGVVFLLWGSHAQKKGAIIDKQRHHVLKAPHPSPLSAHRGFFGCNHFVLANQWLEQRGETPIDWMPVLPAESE

This test addresses Uracil-DNA glycosylase (Escherichia coli (strain K12)) (UniProt P12295). Put plainly: uracil-DNA glycosylase inhibition, oligo cleavage readout – biochemical, single concentration, fluorescence, FAM/TAMRA oligo, counter-screen for APOBEC3G inhibitor project, confirmation (AID 504715).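 Also: plate controls were DMSO wells with UDG and oligo for no effect and DMSO wells lacking both for full effect; inhibitors lower the FAM signal released by uracil excision and alkaline cleavage.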 The conditions noted are these: UDG counterscreen, at 20 µM, active compounds read high. (A counterscreen serves to expose hits that act by an unwanted route or on another target.)
As for `Fc1ccccc1/C=N/n1c(-c2cccnc2)n[nH]c1=S`, the inhibition is 0.6%.
In the case of `Cc1noc(C)c1CSc1nc2cc(S(=O)(=O)N3CCOCC3)ccc2o1`, the inhibition was 1.21%.
As for `Cc1cc(-c2n[nH]c(=S)n2-c2ccc(C)c(C)c2)no1`, the figure is -3.59%.
For `Cc1n[nH]c(=S)n1/N=C/c1ccc(Br)o1` the value was -0.61%; for `CC1=C/C(=N\OS(=O)(=O)c2ccccc2)C=CC1=O`, 1.47%.
For `CC(C)(C)c1nnc(NC(=O)C2c3ccccc3Oc3ccccc32)s1` the value was -3.35%; for `COc1ccc(OCc2n[nH]c(=S)n2N)cc1`, -3.03%; for `COc1ccc(N2C(=O)CC(Sc3n[nH]c(-c4ccc(C)cc4)n3)C2=O)cc1` (stereo unspecified), -1.53%.
As to `Cc1ccc(NC(=O)c2sc3nc(N)c(C#N)cc3c2N)cc1`, the inhibition is -3.69%.
As for `O=c1[nH]c2ccccc2n2c(-c3ccccc3)nnc12`, the figure is -5.75%; as for `S=c1[nH]nc(-c2ccc(Cl)cc2)n1CC1CCCO1` (stereo unspecified), 2.84%; as for `COC(=O)c1cccc(-n2[nH]nnc2=S)c1`, -3.23%.
As for `S=c1[nH]nc(-c2cc(-c3ccccc3)n[nH]2)n1/N=C/c1c2ccccc2cc2ccccc12`, the figure is 7.23%; as for `CC(=O)N1CC[n+]2c(-c3ccc([N+](=O)[O-])cc3)csc21`, -1.28%; as for `COc1ccc(OCc2nnc3n2N=C(c2ccccc2)C(CC(=O)O)S3)cc1` (stereo unspecified), -3.19%.
In the case of `COc1cccc(C(=O)CC(=O)C(=O)Nc2ccc([N+](=O)[O-])cc2C)c1`, the inhibition is 3.46%.
On to `O=C(Cn1cnc([N+](=O)[O-])n1)NCCc1ccccc1`, for which the inhibition was 5.33%.
For the compound `CCOC(=O)c1sc(=S)n2c1[nH]c(=O)c1ccc(C(=O)OC)cc12`, the inhibition is 1.35%.
For `Cc1nc([N+](=O)[O-])nn1C12CC3CC(CC(Br)(C3)C1)C2` the value was 2.58%; for `CCc1c(C)[nH]c(=S)c(C#N)c1C`, -0.5%.
In the case of `Fc1ccc(Nc2nnns2)cc1`, the inhibition was 3.44%.
